Source: PubChem BioAssay AID1159580 (chemical genetic matrix, 2015)
Among all 5,500 compounds or so, about 2,000 (36%) were called active. Roughly 18% stayed inconclusive and do not appear here. Cut-off read from the data, not from the text of the source: active = normalized growth mostly below about 0.91 (no sharp cut-off); inconclusive = no clear call, values can overlap the other calls; inactive = mostly above about 0.92. This is one part of the list.

Test: chemical genetic growth profiling, strain panel (AID 1159580);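 note: tested at 20 µM; growth read once vehicle control cultures reached saturation at 30 °C; 1 = growth at the plate median or of vehicle wells; lower values mean less growth of the strain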
Settings: S. cerevisiae deletion strains, growth OD

Measured: normalized growth

Clc1cccc(Cl)c1C1CC(c2ccccc2)=Nc2ccccc2S1 (stereo unspecified)
inactive: locus YAR019C, strain CDC15, active compounds read low 0.986 | locus YBL105C, strain PKC1, active compounds read low 0.986 | locus YBR135W, strain CKS1, active compounds read low 0.993 | locus YBR136W, strain MEC1, active compounds read low 0.962 | locus YBR160W, strain CDC28, active compounds read low 0.988 | locus YDL017W, strain CDC7, active compounds read low 0.98 | locus YDL028C, strain MPS1, active compounds read low 0.99 | locus YDL101C, strain DUN1, active compounds read low 0.984 | locus YDL108W, strain KIN28, active compounds read low 0.989 | locus YDL132W, strain cdc53, active compounds read low 0.994 | locus YDL214C, strain PRR2, active compounds read low 0.978 | locus YDR052C, strain DBF4, active compounds read low 0.982 | locus YDR054C, strain cdc34, active compounds read low 0.978 | locus YDR226W, strain ADK1, active compounds read low 0.982 | locus YDR477W, strain SNF1, active compounds read low 0.979 | locus YER123W, strain YCK3, active compounds read low 0.981 | locus YER133W, strain GLC7, active compounds read low 0.981 | locus YFL009W, strain cdc4, active compounds read low 0.989 | locus YFL029C, strain CAK1, active compounds read low 0.98 | locus YFR003C, strain YPI1, active compounds read low 0.989 | locus YFR019W, strain FAB1, active compounds read low 0.986 | locus YFR028C, strain CDC14, active compounds read low 0.985 | locus YGR040W, strain KSS1, active compounds read low 0.967 | locus YGR052W, strain FMP48, active compounds read low 1.07 | locus YGR092W, strain DBF2, active compounds read low 0.989 | locus YHR030C, strain SLT2, active compounds read low 0.987 | locus YHR079C, strain IRE1, active compounds read low 0.992 | locus YHR082C, strain KSP1, active compounds read low 1.02 | locus YHR205W, strain SCH9, active compounds read low 0.936 | locus YIL147C, strain SLN1, active compounds read low 0.981 | locus YJL095W, strain BCK1, active compounds read low 1 | locus YJL128C, strain PBS2, active compounds read low 0.958 | locus YJL157C, strain FAR1, active compounds read low 0.988 | locus YJR016C, strain ILV3, active compounds read low 0.992 | locus YJR066W, strain TOR1 (second series), active compounds read low 0.95 | locus YJR066W, strain TOR1, active compounds read low 0.991 | locus YKL048C, strain ELM1, active compounds read low 0.982 | locus YKL067W, strain YNK1, active compounds read low 0.974 | locus YKL101W, strain HSL1, active compounds read low 0.966 | locus YKL193C, strain SDS22, active compounds read low 0.991 | locus YKL203C, strain TOR2, active compounds read low 1.02 | locus YLR113W, strain HOG1, active compounds read low 0.93 | locus YLR133W, strain CKI1, active compounds read low 0.977 | locus YLR403W, strain SFP1, active compounds read low 0.973 | locus YML070W, strain DAK1, active compounds read low 0.981 | locus YMR001C, strain CDC5, active compounds read low 0.986 | locus YMR205C, strain PFK2 (second series), active compounds read low 0.979 | locus YMR277W, strain FCP1, active compounds read low 0.991 | locus YNL006W, strain LST8, active compounds read low 0.995 | locus YNL020C, strain ARK1, active compounds read low 0.985 | locus YNL161W, strain CBK1, active compounds read low 0.981 | locus YNL183C, strain NPR1, active compounds read low 0.997 | locus YNL207W, strain RIO2, active compounds read low 0.985 | locus YNL222W, strain SSU72, active compounds read low 0.995 | locus YNL307C, strain MCK1 (second series), active compounds read low 0.999 | locus YOL078W, strain AVO1, active compounds read low 0.99 | locus YOL136C, strain PFK27, active compounds read low 0.973 | locus YOR061W, strain CKA2, active compounds read low 0.978 | locus YOR119C, strain RIO1, active compounds read low 0.997 | locus YOR231W, strain MKK1, active compounds read low 0.988 | locus YOR329C, strain SCD5, active compounds read low 0.978 | locus YPL031C, strain PHO85, active compounds read low 0.982 | locus YPL153C, strain RAD53, active compounds read low 0.982 | locus YPL204W, strain HRR25, active compounds read low 0.99 | locus YPL209C, strain IPL1, active compounds read low 0.988 | locus YPL256C, strain CLN2, active compounds read low 0.947 | locus YPR025C, strain CCL1, active compounds read low 0.987 | locus YPR106W, strain ISR1, active compounds read low 0.981 | locus YPR111W, strain DBF20, active compounds read low 0.983 | strain NNK1, active compounds read low 0.99 | strain TSCII, active compounds read low 0.986
